Data taken from PubChem BioAssay (NCATS).
Inconclusive results are not listed. Calls of active or inactive are those of the source. Calls follow the shape of the dose curve; as a rule, active = well fitted curve in the direction sought with a large enough effect; inconclusive = small, poorly fitted or top-dose-only effect, or another doubt; inactive = no such curve, though single readings can be large; an effect the other way counts as inactive or inconclusive.

What was measured:
CRL-7250 = normal cell line; assay: Cytotoxic Profiling of Annotated Libraries Using Quantitative High-Throughput Screening (AID 1296008); conditions: Five cell lines viability, CellTiter-Glo ATP luminescence, 48-72 h; max response: hits give low values; also: nearly all actives have a fitted effect of over 60% in size; as to max response: % is scaled to controls: 0 for no effect and ±100 for the full control effect
Method in brief: (§1)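 Compounds were pin-transferred onto cells and incubated 48 or 72 hr at 37 degree Celsius, 95% humidity. CellTiter-Glo was added, plates sat 10 min at room temperature, then ATP-coupled luminescence was imaged as the viability read-out.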

HEK293 = assay: as above; conditions: Five cell lines viability, CellTiter-Glo ATP luminescence, 48-72 h; max response: hits give low values
Method in brief: as §1

HaCat [1] = assay: as above; conditions: Five cell lines viability, CellTiter-Glo ATP luminescence, 48-72 h; max response: hits give low values
Method in brief: as §1

KB-3-1 = assay: as above; conditions: Five cell lines viability, CellTiter-Glo ATP luminescence, 48-72 h; max response: hits give low values
Method in brief: as §1

NIH3T3 [2] = assay: as above; conditions: Five cell lines viability, CellTiter-Glo ATP luminescence, 48-72 h; max response: hits give low values
Method in brief: as §1

HACAT [3] = assay: qHTS assay to identify novel small-molecules to repurpose for Merkel cell carcinoma treatment (AID 1296009); conditions: MCC and control cell lines, CellTiter-Glo viability, 72 h; at 44.8 µM (top of the series) unless noted; also: nearly all actives have a fitted effect of over 60% in size
Method in brief: (§2)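 Cells exposed to NPC (8-point) and MIPE (11-point) compound dilutions for 72 hr at 37 degree celsius; viability read by CellTiter-Glo luminescence, normalized to no-cell and DMSO in-plate controls.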

NIH3T3 [4] = assay: as above; conditions: MCC and control cell lines, CellTiter-Glo viability, 72 h; at 44.8 µM (top of the series) unless noted
Method in brief: as §2

C33A = assay: Primary qHTS to identify gynecologic anti-cancer compounds using libraries of approved drugs and bioactive compounds (AID 1345084); conditions: Gynecologic cancer cell panel viability, ATPlite luminescence, 48 h; series mostly up to 57.5 µM; also: % is scaled to controls: 0 for no effect and ±100 for the full control effect; nearly all actives have a fitted effect of over 55% in size
Method in brief: (§3)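 In this quantitative HTS, cell killing is estimated from loss of ATP-dependent luciferase light. Cells see five compound concentrations over a 48 h exposure.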

CAOV3 = assay: as above; conditions: Gynecologic cancer cell panel viability, ATPlite luminescence, 48 h; series mostly up to 57.5 µM
Method in brief: as §3

CASKI = assay: as above; conditions: Gynecologic cancer cell panel viability, ATPlite luminescence, 48 h; series mostly up to 57.5 µM
Method in brief: as §3

Es-2 = assay: as above; conditions: Gynecologic cancer cell panel viability, ATPlite luminescence, 48 h; series mostly up to 57.5 µM
Method in brief: as §3

HeLa = assay: as above; conditions: Gynecologic cancer cell panel viability, ATPlite luminescence, 48 h; series mostly up to 57.5 µM
Method in brief: as §3

Hek293T = assay: as above; conditions: Gynecologic cancer cell panel viability, ATPlite luminescence, 48 h, control line for the selectivity index; series mostly up to 57.5 µM
Method in brief: as §3

JEG-3 = assay: as above; conditions: Gynecologic cancer cell panel viability, ATPlite luminescence, 48 h; series mostly up to 57.5 µM
Method in brief: as §3

OV90 = assay: as above; conditions: Gynecologic cancer cell panel viability, ATPlite luminescence, 48 h; series mostly up to 57.5 µM
Method in brief: as §3

COc1cc(C)c(C(=O)OC2C(C)OC(OC3CCC(C)C4C3C=C(C)C3/C(C)=C\CC/C(C)=C/C5(C)C=C(C(=O)O)C(C)CC56OC(=O)/C(=C(\O)C34C)C6=O)C(O)C2O)c(OC)c1 (stereo not given)
inactive: outcome (CRL-7250) | max response (HEK293) -1.11% | outcome (HaCat [1]) | max response (KB-3-1) -3.91% | outcome (NIH3T3 [2]) | outcome (HACAT [3]) inactive [at 9.27 µM] | outcome (NIH3T3 [4]) inactive [at 9.27 µM] | activity change, negative = cytotoxicity (C33A) 17.6% [at 11.6 µM] | activity change, negative = cytotoxicity (CAOV3) 11.9% [at 11.6 µM] | activity change, negative = cytotoxicity (CASKI) 0.731% [at 11.6 µM] | activity change, negative = cytotoxicity (Es-2) 6.73% [at 11.6 µM] | activity change, negative = cytotoxicity (HeLa) -3.64% [at 11.6 µM] | activity change, negative = cytotoxicity (Hek293T) 6.05% [at 11.6 µM] | activity change, negative = cytotoxicity (JEG-3) -0.361% [at 11.6 µM] | activity change, negative = cytotoxicity (OV90) 2.6% [at 11.6 µM]

O=C(O)/C=C/c1ccc(O[C@@H]2O[C@H](CO)[C@@H](O)[C@H](O)[C@H]2O)cc1
inactive: outcome (CRL-7250) | max response (HEK293) -0.219% | outcome (HaCat [1]) | outcome (KB-3-1) | outcome (NIH3T3 [2]) | outcome (HACAT [3]) | outcome (NIH3T3 [4]) | Potency (C33A) | Potency (CAOV3) | outcome (CASKI) | Potency (Es-2) | Potency (HeLa) | Potency (Hek293T) | Potency (JEG-3) | Potency (OV90)

CC(=O)OC1C(O)C(C)(O)C(/C=C/C(=O)O)C2(C)CCCC(C)(C)C12 (stereo not given)
inactive: max response (CRL-7250) 4.11% | max response (HEK293) 0.298% | outcome (HaCat [1]) | max response (KB-3-1) 6.25% | outcome (NIH3T3 [2]) | outcome (HACAT [3]) | outcome (NIH3T3 [4]) | Potency (C33A) | Potency (CAOV3) | outcome (CASKI) | Potency (Es-2) | Potency (HeLa) | Potency (Hek293T) | Potency (JEG-3) | Potency (OV90)

C/C=C/C(=O)OC1/C=C/C(O)C(OC(C)=O)CCC(=O)OC1C (stereo not given)
inactive: max response (CRL-7250) -1.17% | max response (HEK293) 3.73% | outcome (HaCat [1]) | max response (KB-3-1) -2.1% | outcome (NIH3T3 [2]) | outcome (HACAT [3]) | outcome (NIH3T3 [4]) | Potency (C33A) | Potency (CAOV3) | outcome (CASKI) | Potency (Es-2) | Potency (HeLa) | Potency (Hek293T) | Potency (JEG-3) | Potency (OV90)

C[C@H](O)C(O)(C(=O)OCc1ccccc1NC(=O)CCC(N)C(=O)O)[C@H](C)O (stereo not given in full)
inactive: max response (CRL-7250) -7.85% | max response (HEK293) -11.8% | outcome (HaCat [1]) | outcome (KB-3-1) | outcome (NIH3T3 [2]) | outcome (HACAT [3]) inactive [at 17.4 µM] | outcome (NIH3T3 [4]) inactive [at 17.4 µM] | Potency (C33A) | Potency (CAOV3) | outcome (CASKI) | Potency (Es-2) | Potency (HeLa) | Potency (Hek293T) | Potency (JEG-3) | Potency (OV90)

C/C=C(\C)C(=O)OCC1OC(OCC2OC(OC3(CO)OC(CO)C(O)C3O)C(O)C(O)C2O)C(O)C(O)C1O (stereo not given)
inactive: max response (CRL-7250) -0.798% | max response (HEK293) -3.28% | outcome (HaCat [1]) | outcome (KB-3-1) | outcome (NIH3T3 [2]) | outcome (HACAT [3]) inactive [at 17.4 µM] | outcome (NIH3T3 [4]) inactive [at 17.4 µM] | Potency (C33A) | Potency (CAOV3) | outcome (CASKI) | Potency (Es-2) | Potency (HeLa) | Potency (Hek293T) | Potency (JEG-3) | Potency (OV90)

COc1ccc(C2OCC3C(c4cc(OC)c5c(c4)OCO5)OCC23)cc1OC (stereo not given)
inactive: max response (CRL-7250) 3.22% | max response (HEK293) 1.08% | outcome (HaCat [1]) | max response (KB-3-1) -4.07% | outcome (NIH3T3 [2]) | outcome (HACAT [3]) inactive [at 17.4 µM] | outcome (NIH3T3 [4]) inactive [at 17.4 µM] | Potency (C33A) | Potency (CAOV3) | outcome (CASKI) | Potency (Es-2) | Potency (HeLa) | Potency (Hek293T) | Potency (JEG-3) | Potency (OV90)

CC1(C)CC[C@]2(C(=O)O)CC[C@]3(C)C(=CCC4[C@@]5(C)C[C@H](O)[C@H](O[C@@H]6O[C@H](CO)[C@@H](O)[C@H](O)[C@H]6O)[C@@](C)(CO)C5[C@H](O)C[C@]43C)[C@@H]2C1 (stereo not given in full)
inactive: max response (CRL-7250) 3.07% | max response (HEK293) 0.861% | outcome (HaCat [1]) | max response (KB-3-1) 3.96% | outcome (NIH3T3 [2]) | outcome (HACAT [3]) inactive [at 17.4 µM] | outcome (NIH3T3 [4]) inactive [at 17.4 µM] | Potency (C33A) | Potency (CAOV3) | outcome (CASKI) | Potency (Es-2) | Potency (HeLa) | Potency (Hek293T) | Potency (JEG-3) | Potency (OV90)

COc1cc(C2CC(=O)Nc3c2cc(Br)c2ccccc32)cc(OC)c1OC (stereo not given)
inactive: outcome (CRL-7250) | max response (HEK293) 1.49% | outcome (HaCat [1]) | outcome (KB-3-1) | outcome (NIH3T3 [2]) | outcome (HACAT [3]) | outcome (NIH3T3 [4]) | Potency (C33A) | Potency (CAOV3) | outcome (CASKI) | Potency (Es-2) | Potency (HeLa) | Potency (Hek293T) | Potency (JEG-3) | Potency (OV90)

CCC1OC(=O)C(C)CC(C)C(=O)/C(C)=C/C(C)C(=O)/C=C/C1(C)O (stereo not given)
inactive: outcome (CRL-7250) | max response (HEK293) -3.54% | outcome (HaCat [1]) | max response (KB-3-1) 8.38% | outcome (NIH3T3 [2]) | outcome (HACAT [3]) | outcome (NIH3T3 [4]) | Potency (C33A) | Potency (CAOV3) | outcome (CASKI) | Potency (Es-2) | Potency (HeLa) | Potency (Hek293T) | Potency (JEG-3) | Potency (OV90)

CC(=O)OCC1OC(O[C@H]2CC[C@@]3(C)C(CC[C@]4(C)C3CC=C3[C@@H]5CC(C)(C)CC[C@]5(C(=O)O)CC[C@]34C)[C@]2(C)CO)C(O)C(O)C1OC1OC(C)C(O)C(OC2OCC(O)C(O)C2O)C1O (stereo not given in full)
inactive: outcome (CRL-7250) | max response (HEK293) -5.43% | outcome (HaCat [1]) | outcome (KB-3-1) | outcome (NIH3T3 [2]) | outcome (HACAT [3]) inactive [at 9.27 µM] | outcome (NIH3T3 [4]) inactive [at 9.27 µM] | activity change, negative = cytotoxicity (C33A) -0.849% [at 11.6 µM] | activity change, negative = cytotoxicity (CAOV3) 3.79% [at 11.6 µM] | activity change, negative = cytotoxicity (CASKI) 14.3% [at 11.6 µM] | activity change, negative = cytotoxicity (Es-2) 2.8% [at 11.6 µM] | activity change, negative = cytotoxicity (HeLa) 8.24% [at 11.6 µM] | activity change, negative = cytotoxicity (Hek293T) 6.88% [at 11.6 µM] | activity change, negative = cytotoxicity (JEG-3) 4.64% [at 11.6 µM] | activity change, negative = cytotoxicity (OV90) -3.49% [at 11.6 µM]

C=C1CC2C3(C)C=CC(=O)OC(C)(C)C3CC(OC(C)=O)C2(C)C2C(=O)OC(C)C(=O)C12C (stereo not given)
inactive: max response (CRL-7250) -1.41% | max response (HEK293) -7.78% | outcome (HaCat [1]) | max response (KB-3-1) 1.96% | outcome (NIH3T3 [2]) | outcome (HACAT [3]) inactive [at 17.4 µM] | outcome (NIH3T3 [4]) inactive [at 17.4 µM] | Potency (C33A) | Potency (CAOV3) | outcome (CASKI) | Potency (Es-2) | Potency (HeLa) | Potency (Hek293T) | Potency (JEG-3) | Potency (OV90)
